According to PubChem BioAssay AID624304 (Sanford-Burnham Center for Chemical Genomics, 2012):
In all, about 360,000 compounds went through this assay and about 1,800 (0.5%) were called active. Shown is part of a subset that was picked to be rich in actives. Values without a mark were called inactive.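 Rule for the calls: active = interference check ratio from 0.5 to 1.5 plus GFP to RFP signal ratio inhibition reaching or exceeding a fixed threshold (cut at about 30% in these data, passing the limit was not always enough); inactive = the rest.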

Experiment: suppressors of acrylamide-induced Pgst-4::GFP reporter in worms, primary screen, SKN-1 inhibitor project, whole organism, uHTS, GFP/RFP fluorescence ratio, strain VP596 (AID 624304)
Settings: C. elegans VP596 Pgst-4::GFP/RFP ratio, 24 h, at 21.8 µM, hits give high values

| SMILES | inhibition |
| --- | --- |
| CN(C)C(=O)Oc1ccc(NC(=O)N2CCOCC2)cc1 | 12% |
| CN(C)CC1Oc2ccccc2OC1(O)c1ccccc1 (stereo not given) | -1.82% |
| CC1CCCN1CCC(C(N)=O)(c1ccccc1)c1ccccc1 (stereo not given) | -0.187% |
| CC[N+]1(C)CCCC(OC(=O)C(O)(c2ccccc2)c2ccccc2)C1 (stereo not given) | -6.17% |
| Cc1ccc(P(=S)(c2ccc(C)o2)N2CCOCC2)o1 | 36.8% (active) |
